FLuc counter: qHTS profiling assay for firefly luciferase inhibitor/activator using purifed enzyme and Km concentrations of substrates (counterscreen for miR-21 project). purified FLuc, Km substrates, luminescence inhibition. Luciferin 4-monooxygenase (Photinus pyralis), P08659. Potency, µM (highest dose often 57.5 µM), inactives show top-dose activity change, negative = inhibition, actives largely listed as inhibitors. 360,000 tested, 6.9% active. AID 588342, 2011;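 also: plate controls were vehicle for no effect and reference inhibitor for full effect; nearly all actives have a fitted effect of over 55% in size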
Target sequence (P08659 whole entry, looked up): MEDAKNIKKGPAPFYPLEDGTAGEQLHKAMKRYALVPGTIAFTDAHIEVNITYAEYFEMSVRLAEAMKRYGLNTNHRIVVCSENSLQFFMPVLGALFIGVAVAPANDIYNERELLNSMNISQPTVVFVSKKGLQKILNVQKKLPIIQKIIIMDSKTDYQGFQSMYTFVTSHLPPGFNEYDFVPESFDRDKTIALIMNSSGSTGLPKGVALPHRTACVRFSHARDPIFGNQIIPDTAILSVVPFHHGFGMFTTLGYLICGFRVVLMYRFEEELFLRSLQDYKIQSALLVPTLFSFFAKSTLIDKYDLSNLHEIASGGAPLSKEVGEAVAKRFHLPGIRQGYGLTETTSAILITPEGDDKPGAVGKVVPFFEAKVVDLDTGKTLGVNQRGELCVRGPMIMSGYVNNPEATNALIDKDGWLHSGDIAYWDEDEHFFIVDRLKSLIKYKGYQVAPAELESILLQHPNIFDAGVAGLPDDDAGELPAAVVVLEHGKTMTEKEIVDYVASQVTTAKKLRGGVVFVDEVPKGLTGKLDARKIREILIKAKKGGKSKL
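Purified P. pyralis luciferase, 10 nM final, with Km-level 10 uM D-luciferin and 10 uM ATP in 50 mM Tris acetate pH 7.5, 10 mM Mg acetate, 0.01% Tween-20, 0.05% BSA; 6-point qHTS titration about 60 µM downward; luminescence read.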
NPC1 prom act: qHTS Assay for NPC1 Promoter Activators | 320,000 tested, 2.4% active | AID 485313, 2010 | Huh7 NPC1 promoter luciferase reporter, 24 h | Potency, µM (titrated, usually from 9.22 µM), for the others: at the highest dose activation, usual class: activators; also: % of control where 0% means no effect; nearly all actives have a fitted effect of over 60% in size
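In 1536-well qHTS, Huh7 cells harboring an NPC1 promoter–luciferase construct received compound for 24 h; activation was quantified by luminescence following luciferase reagent addition.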
KinaseGlo FLuc: Counterscreen for Luciferase (Kinase-Glo TM) Inhibition; Luciferin 4-monooxygenase (Photuris pensylvanica), Q27757; Kinase-Glo luciferase, ATP luminescence, 8 min; Potency, µM (doses to about 38.3 µM), for inactives: top-dose activity change, negative = inhibition, most hits filed as inhibitors; 200,000 tested, 0.28% active; also: % is scaled to controls: 0 for no effect and ±100 for the full control effect; nearly all actives have a fitted effect of over 60% in size
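Recombinant Kinase-Glo luciferase, 10 uM ATP (linear range), luciferin; imidazole pH 7.2 / KCl / MgCl2 / Tween / BSA buffer; 8 min RT; luminescence.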
Rab9 prom act: qHTS Assay for Rab9 Promoter Activators. Potency, µM (series often up to 9.22 µM), for inactives: at the highest dose activation, negative = inhibition, usual class: activators. 320,000 tested, 2.8% active. Huh7 Rab9 promoter-luciferase reporter, luminescence, 24 h; also: % of control where 0% means no effect; nearly all actives have a fitted effect of over 60% in size
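Quantitative HTS format; Huh7 Rab9-luciferase reporter cells (1500/well) receive compound 2 h post-plating, incubate 24 h at 37 °C, then get luciferase reagent for 10 min before luminescence reading.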
ELG1 genotox: qHTS screen for small molecules that induce genotoxicity in human embryonic kidney (HEK293T) cells expressing luciferase-tagged ELG1; HEK293T ELG1-luciferase reporter, luminescence, 16 h; Potency, µM (top dose mostly 46 µM), for the others: at the top dose activity change, positive = activation, hits mostly activators; 330,000 tested, 1.3% active; AID 504466, 2011; also: % of control where 0% means no effect; nearly all actives have a fitted effect of over 60% in size
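After overnight (16 hr) compound treatment at 37 °C, ELG1-luciferase HEK293T cells were lysed with ONE-Glo; luminescence quantified 30 min later at room temperature.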
SMN2 splice up: qHTS Assay for Enhancers of SMN2 Splice Variant Expression; Potency, µM (series often up to 46.1 µM), without a hit: at the top dose activity change, positive = activation, hits mostly activators; HEK293 SMN2-luciferase splicing reporter, luminescence, 30-36 h; 210,000 tested, 2.8% active; AID 1458, 2008; also: % of control where 0% means no effect; nearly all actives have a fitted effect of over 55% in size
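HEK293 cells carry an SMN2 […]–luciferase reporter in which exon 7 inclusion puts luciferase in frame. Cells were plated 10-12 h before compound addition, then incubated 30-36 h at 37C. ONE-Glo luminescence was read; sodium butyrate at 4.5 mM final served as control.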
The depositor's hits bear a star; ? = inconclusive; . = no result shown; [ ] = dose if it differs, or a comment. Compounds with a hit are over-represented: about 7.5% of the library has one in this group of screens. Calls follow the shape of the dose curve; as a rule, active = well fitted curve in the direction sought with a large enough effect; inconclusive = small, poorly fitted or top-dose-only effect, or another doubt; inactive = no such curve, though single readings can be large; an effect the other way counts as inactive or inconclusive. Potency is read from the fitted curve at half-maximal effect.

SMILES | FLuc counter | NPC1 prom act | KinaseGlo FLuc | Rab9 prom act | ELG1 genotox | SMN2 splice up
Cc1ccc2c(c1)c1nnc(SCC(=O)N3CCCc4ccccc43)nc1n2CC(=O)O | 6.7µM* | 3.5µM* | 10µM* | 3.5µM* | ? | .
Oc1nc(Nc2ccccc2)sc1/C=C1\C=Nc2ccccc21 | 19µM* | 4µM* | . | 2.8µM* | ? | .
CCOc1ccc2nc3sc(C(=O)N4CCN(C)CC4)c(N)c3cc2c1 | 11µM* | -3% | 0% | 25% | ? | 17%
CC(C)c1ccc(NC(=O)CCNS(=O)(=O)c2ccc3c(c2)oc(=O)n3C)cc1 | -1% | . | . | . | . | 2%
COc1ccc(C(=O)Nc2nc(-c3cccs3)c(NC(C)=O)s2)cc1 | -3% | -2% | 6% | 24% | 16% | 0%
COc1cc(C2C(C#N)=C(N)OC3=C2C(=O)CC(C)(C)C3)ccc1OCCN1CCOCC1 (stereo unspecified) | 2% | ? | . | ? | ? | .
O=C(CSc1nncs1)Nc1ccc(N2CCCCC2)cc1 | 13µM* | 18% | . | 21% | 4% | .
Cc1ccc(Nc2nnc(-c3ccc(C)c(S(=O)(=O)N4CCOCC4)c3)c3ccccc23)c(C)c1 | -12% | . | . | . | . | 1%
CC(C)Oc1cccc(-c2cc(C(=O)NN3CCOCC3)c3ccccc3n2)c1 | 13µM* | -1% | . | -2%[1.84 µM] | -1% | .
C/C(=N\NC(=O)COc1ccc(C(C)(C)C)cc1)c1ccc(-n2ccnc2)cc1 | 0.38µM* | 28% | 1% | ? | 16% | ?
CCCc1ccc(-c2cc(NC(=O)CSc3nnc(N)s3)n(-c3ccccc3)n2)cc1 | 0.21µM* | 2.5µM* | . | 1.3µM* | ? | .
O=C(NC(=S)Nc1cccc([N+](=O)[O-])c1)c1ccco1 | 2% | 16% | -2% | 28% | 6% | 28%
N/C(=N\N=C\c1ccc(O)cc1)c1nonc1N | 11µM* | 3.2µM* | ? | 3.5µM* | ? | 16µM*
COc1ccc(Nc2cc(C(=O)NCc3ccccc3)c3ccccc3n2)c(OC)c1 | 8.5µM* | . | . | . | . | -1%
CCN(CC)CCNc1ncnc2c1[nH]c1ccc(OC)cc12 | 8% | 0% | -6% | -10% | -1% | -15%
Fc1ccc(CSc2nc3ncccc3[nH]2)cc1 | 13µM* | ? | -9% | ? | ? | ?
CC(NC(=O)c1cccc(Nc2nc3ccccc3n3nnnc23)c1)c1ccccc1 (stereo unspecified) | -1% | . | . | . | . | .
Cc1cc2sc3ccccc3c(=O)c2c(C)c1O | 8.5µM* | 16% | 2% | 21% | 15% | .
O=C(Cn1cc(S(=O)(=O)Cc2cccc(F)c2)c2ccccc21)N1CCOCC1 | 1% | 0% | . | 7% | 0% | .
O=C(N/N=C/c1cccc(F)c1)c1ccc(Cl)cc1 | 2.4µM* | 4µM* | -2% | 3.2µM* | ? | 16µM*
Cc1ccc(C)c(NC(=O)C2CCCN2S(=O)(=O)c2ccc3c(c2)CCCC(=O)N3)c1 (stereo unspecified) | -6% | . | . | . | . | .
N#Cc1nc(-c2ccc(Cl)cc2)oc1NCC1CCCO1 (stereo unspecified) | 21µM* | 10% | 3% | ? | ? | ?
O=C(/C=C/c1cccc(O)c1)c1ccc(N2CCOCC2)cc1 | 1.2µM* | ? | . | ? | 12% | .
COCCNc1nnc(SCC(=O)NNC(=O)c2ccc([N+](=O)[O-])cc2)s1 | 5% | -1% | . | -4% | -6% | .
COC(=O)Cc1csc(NC(=O)c2ccc3ncsc3c2)n1 | 24µM* | 21% | . | ? | 16% | .
SMILES | FLuc counter | NPC1 prom act | KinaseGlo FLuc | Rab9 prom act | ELG1 genotox | SMN2 splice up
Cc1cccc(NC(=O)C(=O)N/N=C/c2ccncc2)c1 | -10% | -2% | -5% | -2% | 2% | 10%
O=C(O)c1ccc(/C=N/O)cc1 | 0% | -5% | . | -1% | 1% | .
CN1CCN(C(CNC(=O)c2ccc(Br)o2)c2ccc(F)cc2)CC1 (stereo unspecified) | 3% | 0% | . | 4% | 0% | .
O=c1oc(-c2cccs2)nc2scc(-c3cccs3)c12 | 7.6µM* | 7% | 4% | 14% | 0% | 11µM*
CCOC(=O)c1c(C)[nH]c(CCC(=O)Nc2cc(C)ccc2OC)c1C | 7% | . | . | . | . | .
CC(=O)Nc1ccccc1OCc1nnc(-c2ccccc2Cl)o1 | ? | 9% | . | 18% | 0% | .
C/C(=N\NC(=O)c1cc2c(s1)CCC(C)C2)c1ccncc1 (stereo unspecified) | 9.5µM* | 3% | -1% | 13% | 8% | 27%
COc1ccccc1CN1CC(C(=O)N(C)Cc2[nH]c3ccccc3c2C)CCC1=O (stereo unspecified) | -4% | 0% | . | 1% | 2% | .
C[C@H](NC(=O)OC(C)(C)C)C(=O)N/N=C/c1cccc2nccnc12 | 5% | 1% | . | -3% | 1% | .
Cc1nnc(C)n1/N=C/c1cccc([N+](=O)[O-])c1 | -2% | -8% | -1% | -1% | 3% | 2%
Cc1nc(-c2ccc([N+](=O)[O-])cc2)sc1C(=O)O | 27µM* | 24% | -9% | ? | ? | .
CCOc1ccc(C(=O)N(Cc2ccc(C(C)C)cc2)Cc2ccco2)cc1 | -19% | . | . | . | . | -11%
COC(=O)c1ccc(-c2ccc(/C=N/NC(=O)CC3(C)OCCCO3)o2)cc1 | ? | ? | 1% | ? | 9% | 11µM*
O=C(N/N=C/C1CC2CCC1C2)C1CC1 (stereo unspecified) | 0% | 3% | . | -5% | 2% | .
S=c1[nH]c(-c2ccccc2)cn1/N=C/c1cccs1 | -15% | 1.4µM* | . | ? | -1% | .
O=C(N/N=C/C1CCCCC1)c1ccccn1 | 13µM* | -6% | -16% | -1% | ? | 20%
CC(C)(C)c1ccc(-c2nnc(SCC(=O)c3ccc4c(c3)OCCO4)o2)cc1 | 24µM* | -2% | -2% | -17% | -3% | -40%
CCN(C(=O)C1CCN(S(=O)(=O)c2ccc3c(c2)CCCN3C(=O)C2CCC2)CC1)c1cccc(C)c1 | -8% | . | . | . | . | .
COc1cccc(C(=O)OCC(=O)c2ccc(Br)s2)c1OC | 8.5µM* | -3% | . | 16% | -3% | .
Cc1sc2ncnc(N3CCC(C(=O)NNC(=O)COc4cccc(C(F)(F)F)c4)CC3)c2c1C | 2% | -13% | . | -6% | -5% | .
COc1cccc(C(=O)NCCSc2ccc(F)cc2)c1 | 19µM* | ? | 1% | ? | 18% | 13µM*
CC(C)CC[n+]1ccccc1/C=C/c1ccc(N(C)C)cc1 | 3% | -40% | . | -41% | -11% | .
Cc1cc(NC(=O)Cc2ccsc2)ccc1Br | 17µM* | 22% | . | 23% | 2% | .
CSc1nc(C)cc(Nc2c(C)cc(C)cc2C)n1 | 0% | . | . | . | . | .
